# Results filed as inconclusive are left out. Entries that show only a call come without a potency. The source made the active and inactive calls. The call rests on the fitted dose curve; in most records, active means well fitted curve in the direction sought with a large enough effect; inconclusive means small, poorly fitted or top-dose-only effect, or another doubt; inactive means no such curve, though single readings can be large; an effect the other way counts as inactive or inconclusive.
# Legend:
# [1] = qHTS to identify inhibitors of the type 1 interferon - major histocompatibility complex class I in skeletal muscle: primary screen against the NCATS Mechanism Interrogation Plate v5.0 (MIPE) Libary (AID 1347411); further: nearly all actives have a fitted effect of over 65% in size; further: potency means the concentration at half of the fitted maximal effect
# In short: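 Seed engineered human myoblasts (HLA-B HiBit) in medium without dexamethasone containing 4 ng/ml IFN-beta; after 1 hr add compound titrations (top 46 uM final). Incubate 24 hrs at 37 C, lyse 10 min with HiBiT reagent, read luminescence.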
# [2] = DH5-alpha competent E. coli microbial cell viability qHTS against the NCATS CANVASS Library (AID 1347377)
# In short: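 Bacteria were dispensed at 0.2 OD, then compounds were pin-transferred. Plates were incubated overnight at 37C, after which BacTiter-Glo was added and luminescence measured 20 min later.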
# [3] = qHTS for H2AX Agonists against the NCATS CANVASS Library (AID 1347378)
# In short: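 CHO-K1 cells were plated overnight at 37C, then exposed to compounds (concentration series, 0.76% DMSO final) for 3 hr at 37C. Lysates received Eu-cryptate anti-pH2AX (S139) and d2 anti-H2AX antibodies; after 24 hr at room temperature, TR-FRET 665/620 nm ratio was read.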
# [4] = qHTS for Inflammasome Signaling Inhibitors: IL-1-beta AlphaLISA screen against the NCATS CANVASS Library (AID 1347379); conditions: outcome: dose series up to 57.5 µM;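 further: human THP-1 cells primed with LPS then triggered with ATP; secreted IL-1B measured as AlphaLISA emission at 615 nm; lower signal means less IL-1B release which is the wanted effect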
# In short: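 Secreted IL-1B from human THP-1 cells quantified by AlphaLISA 16 hr after compound addition (final up to 57.5 uM). A 1 hr compound pretreatment preceded inflammasome activation with 250 ng/mL LPS plus 1.25 mM ATP (final).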
# [5] = Inflammasome Signaling qHTS Counterscreen: IL-1-beta AlphaLISA counterscreen against the NCATS CANVASS Library (AID 1347381);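 further: cell-free check with purified IL-1β in medium and no THP-1 cells; series mostly up to about 57 µM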
# In short: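 Purified IL-1-beta (4 pg/well) + compound, 11-pt conc. series; acceptor beads 6 ug/mL + biotin-Ab 0.6 nM final, 1 h RT; SA-donor 24 ug/ml final, 30 min dark RT; read ex 680/em 615.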
# [6] = Cytotoxicity qHTS for assessment of Hepg2 cells membrane integrity screened against the NCATS CANVASS Library (AID 1347387)
# In short: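 Cells were seeded at 2000 per well and left overnight to attach. Compounds were pin-transferred to give 0.59 nM - 46 uM in an 11-point series and incubated 5 hr at 37C. CytoTox-ONE reagent was added and, after 10 min at room temperature, fluorescence (ex 560, em 590 nm) was read.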
# [7] = qHTS for Activators of p53 Stress Response Pathway screened against the NCATS CANVASS Library (AID 1347388)
# In short: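 Beta-lactamase reporter driven by p53 response elements in HCT-116 cells, read as the 460 nm/530 nm emission ratio after CCF4 loading, following 16 h of exposure to an 11-point series. Cell viability was measured in the same wells by CellTiter-Glo luminescence.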
# [8] = qHTS assay for small molecule disruptors of mitochondrial membrane potential screened against the NCATS CANVASS Library (AID 1347389); further: series mostly up to about 46 µM; nearly all actives have a fitted effect of over 60% in size
# In short: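 Mitochondrial depolarization in HepG2 cells is scored as a falling aggregate-to-monomer fluorescence ratio after 1 hr compound exposure and 30 min staining with Mito-MPS dye at 37C, each compound tested as an 11-point titration.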
# [9] = Secretion counterscreen for inhibitors of the SERCaMP assay screened against the NCATS CANVASS Library (AID 1347390);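 further: light from luciferase secreted into medium read as a measure of general secretion; series mostly up to about 77 µM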
# In short: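 SH-SY5Y cells expressing constitutively secreted GLuc, 1000 cells/well, attached 4 h at 37C, then exposed to compounds (0.001 - 77 uM, 11-pnt series) for 20 h. Coelenterazine added; luminescence read to flag secretory-pathway interferers.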
# [10] = qHTS for activators of Nrf2/ARE signaling pathway screened against the NCATS CANVASS Library (AID 1347391); further: nearly all actives have a fitted effect of over 60% in size
# In short: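 Beta-lactamase reporter signal, read as 460 and 530 nm emission under 405 nm excitation after 2 h CCF4 loading, reflected ARE activation in HepG2 cells treated 16 h with an 11-point series.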
# [11] = qHTS for activators of dead-cell proteases activity screened against the NCATS CANVASS Library (AID 1347392);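 further: luminescence from protease leaking out of membrane-damaged cells cleaving impermeant substrate; rising signal means more cytotoxicity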
# In short: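 Luminescent dead-cell protease readout (AAF-aminoluciferin, 15 min, room temperature) after 5 h compound treatment of HepG2 cells (2000/well, pre-attached 18 h). Eleven concentrations.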
# [12] = qHTS for inhibitors of ER calcium dysfunction: SERCaMP assay screened against the NCATS CANVASS Library (AID 1347393);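 further: series mostly up to about 77 µM; lower secreted reporter signal means inhibitor of ER calcium depletion; nearly all actives have a fitted effect of over 40% in size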
# In short: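 Thapsigargin-induced ER calcium depletion drives GLuc-SERCaMP secretion from SH-SY5Y cells; compounds given 16 h beforehand were scored by lowered coelenterazine luminescence after 4 h challenge.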
# [13] = Vero-766 cells viability qHTS against the NCATS CANVASS Library: Counterscreen for Zika virus inhibition assay (AID 1347394); further: series mostly up to about 46 µM; nearly all actives have a fitted effect of over 60% in size
# In short: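 Uninfected Vero 766 (African green monkey) cells, 1000/well, attached overnight, then exposed 72 h at 37C to compounds (11-point qHTS). Viability read by CellTiter-Glo luminescence; media-only wells served as 100% inhibition.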
# [14] = qHTS for inhibitors of Wild type Zika virus screened against the NCATS CANVASS Library (AID 1347396);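 further: ATP luminescence of surviving cells so rescue from viral cell killing; series mostly up to about 46 µM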
# In short: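 Protection against wild-type Zika cytopathic effect is measured in African green monkey Vero 766 cells exposed to an 11-point compound series. Surviving cells are quantified by CellTiter Glo luminescence after 72 h.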
# [15] = Viability qHTS for inhibitors of the SERCaMP assay screened against the NCATS CANVASS Library (AID 1347400); further: series mostly up to about 92 µM; nearly all actives have a fitted effect of over 70% in size
# In short: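 Seed SH-SY5Y-GLuc SERCaMP MJH297 cells at 1000 per well, incubate 4 h, add compounds across an 11-point range, incubate 48 h at 37C, then add CellTiter-Glo and read luminescence.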
# [16] = Redox Reaction Profiling qHTS: Assay Interference Panel against the NCATS CANVASS Library (AID 1347401)
# In short: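 Redox-cycling liability assessed as DTT-driven conversion of resazurin (5 uM, with 200 uM DTT, HEPES pH 7.3) to fluorescent resorufin. Fluorescence at 525/598 nm measured initially and after 15 min dark incubation.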
compound,measurement,setting,value
CN(C)C/C=C/C(=O)Nc1ccc(C(=O)Nc2cccc(Nc3ncc(Cl)c(-c4c[nH]c5ccccc45)n3)c2)cc1,Potency,[1],0.294 µM (active)
O=c1ccn([C@@H]2O[C@H](CO)[C@@H](O)[C@H]2O)c(=O)[nH]1,Potency,[1],inactive
Cc1cc(Nc2ncc(Cl)c(Nc3ccccc3S(=O)(=O)C(C)C)n2)c(OC(C)C)cc1C1CCNCC1,Potency,[1],20.8 µM (active)
O=C(c1ccc(NS(=O)(=O)c2cccc3cccnc23)cc1)N1CCN(CC2CC2)CC1,Potency,[1],inactive
CC1(C)O[C@@H]2C[C@H]3[C@@H]4CCC5=CC(=O)C=C[C@]5(C)[C@H]4[C@@H](O)C[C@]3(C)[C@]2(C(=O)CO)O1,Potency,[1],inactive
CN(NC(=O)CC(=O)NN(C)C(=S)c1ccccc1)C(=S)c1ccccc1,Potency,[1],inactive
CO[C@@H]1COCC[C@@H]1N[C@@H]1CC[C@@](C(=O)N2CCc3ncc(C(F)(F)F)cc3C2)(C(C)C)C1,Potency,[1],inactive
COc1cc2c(Nc3ccc(Cl)c(Cl)c3F)ncnc2cc1OCC1C[C@@H]2CN(C)C[C@@H]2C1 (some centres undefined),Potency,[1],20.8 µM (active)
C/C=C/C=C/C(CC(=O)O)Nc1ccc(C=O)cc1 (centres undefined),outcome,[2],inactive
same,outcome,[3],inactive
same,outcome,[4],inactive
same,outcome,[5],inactive
same,outcome,[6],inactive
same,outcome,[7],inactive
same,outcome,[8],inactive
same,outcome,[9],inactive
same,outcome,[10],inactive
same,outcome,[11],inactive
same,outcome,[12],inactive
same,outcome,[13],inactive
same,outcome,[14],inactive
same,outcome,[15],inactive
same,outcome,[16],inactive
CC(C)N(C[C@H]1O[C@@H](n2cnc3c(N)ncnc32)[C@H](O)[C@@H]1O)C1CC(CCc2nc3ccc(C(C)(C)C)cc3[nH]2)C1 (some centres undefined),Potency,[1],inactive
CCCCN(CCCC)C(=O)CN1C[C@H](c2ccc3c(c2)OCO3)[C@@H](C(=O)O)[C@@H]1c1ccc(OC)cc1,Potency,[1],inactive
CNc1nc(Nc2cnn([C@H]3CCN(C4COC4)C[C@@H]3F)c2Cl)ncc1C(F)(F)F,Potency,[1],inactive
Cc1nnc(C(C)C)n1C1CC2CCC(C1)N2CC[C@H](NC(=O)C1CCC(F)(F)CC1)c1ccccc1 (some centres undefined),Potency,[1],inactive
O=C(NCC(=O)N1CC[C@H](NC2CCC(O)(c3ccc(-c4ncccn4)cn3)CC2)C1)c1cccc(C(F)(F)F)c1 (some centres undefined),Potency,[1],inactive
C[C@H]1CN(C[C@H](Cc2ccccc2)C(=O)NCC(=O)O)CC[C@@]1(C)c1cccc(O)c1,Potency,[1],inactive

# From PubChem BioAssay (NCATS)
